Records with an inconclusive call do not appear. A call without a number means that no potency is given here. Active and inactive are the calls of the source. Unless noted, the call rests on the fitted dose curve; in most records, active means well fitted curve in the direction sought with a large enough effect; inconclusive means small, poorly fitted or top-dose-only effect, or another doubt; inactive means no such curve, though single readings can be large; an effect the other way counts as inactive or inconclusive.
How the values were obtained:
[1] = target: Calcium and integrin-binding protein 1 (Homo sapiens) (UniProt Q99828); assay: Primary qHTS for Identification of Calcium Integrin Binding Protein 1 (CIB1) Competitor (AID 1508620);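 further: GST tagged CIB1 binding a fluorescein labelled alphaIIb integrin peptide tracer; top concentration of the series differs between compounds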
Sequence of Calcium and integrin-binding protein 1 (Homo sapiens) (Q99828 whole entry, looked up): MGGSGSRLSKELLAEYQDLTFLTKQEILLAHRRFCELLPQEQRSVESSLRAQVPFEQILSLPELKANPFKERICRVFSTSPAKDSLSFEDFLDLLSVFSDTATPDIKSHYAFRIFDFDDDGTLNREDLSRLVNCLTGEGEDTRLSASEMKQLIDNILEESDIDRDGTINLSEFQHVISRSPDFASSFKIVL
Summary of the method: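 Fluorescence polarization competition: GST-tagged CIB1 (1 uM final) preincubated with compound 15 min at room temperature, then FITC-labelled alphaIIb peptide (100 nM final) added. After 15 min at room temperature, polarization read at Ex 480/Em 540.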

[2] = target: Cytochrome P450 2C9 (Homo sapiens) (UniProt P11712); assay: Cytochrome P450 family 2 subfamily C member 9 (CYP2C9) small molecule antagonists: luciferase biochemical (cell-free) qHTS assay (AID 1645842; active means well fitted curve in the direction sought with a large enough effect in the repeat runs; an effect the other way counts as inactive or inconclusive; further: nearly all actives have a fitted effect of over 55% in size; further: potency means the concentration at half of the fitted maximal effect)
Sequence of Cytochrome P450 2C9 (Homo sapiens) (P11712 whole entry, looked up): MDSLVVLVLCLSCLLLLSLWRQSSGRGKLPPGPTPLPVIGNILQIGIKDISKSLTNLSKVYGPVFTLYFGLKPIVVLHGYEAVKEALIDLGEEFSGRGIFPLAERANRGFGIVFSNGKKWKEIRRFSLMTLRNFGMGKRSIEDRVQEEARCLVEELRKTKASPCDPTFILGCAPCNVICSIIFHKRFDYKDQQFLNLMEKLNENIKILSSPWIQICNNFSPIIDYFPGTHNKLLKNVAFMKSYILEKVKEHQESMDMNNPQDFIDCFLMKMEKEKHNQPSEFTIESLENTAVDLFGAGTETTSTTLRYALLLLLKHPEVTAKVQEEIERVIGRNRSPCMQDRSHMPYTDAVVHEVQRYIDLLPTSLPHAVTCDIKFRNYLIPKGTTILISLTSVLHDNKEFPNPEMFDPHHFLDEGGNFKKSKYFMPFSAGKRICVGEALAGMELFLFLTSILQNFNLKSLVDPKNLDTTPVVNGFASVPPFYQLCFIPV
Summary of the method: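 P450-Glo CYP2C9 system: proluciferin substrate with enzyme in mix containing 0.4% BSA, 10 min at room temperature, then NADPH regeneration solution added and incubated 1 h at 37C. Detection reagent stopped reaction; luminescence read after 20 min as RLU.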

[3] = Primary qHTS for inhibitors of nuclear receptor binding SET domain protein 2 (NSD2) in an isogenic RCH-ACV NSD2 p.E1099K mutant (9B) (AID 1645876); further: nearly all actives have a fitted effect of over 70% in size; further: potency means the concentration at half of the fitted maximal effect
[4] = Primary qHTS for inhibitors of nuclear receptor binding SET domain protein 2 (NSD2) in an RCH-ACV wild type WT cells (2C) (AID 1645877); further: nearly all actives have a fitted effect of over 70% in size
[5] = target: N-terminal Xaa-Pro-Lys N-methyltransferase 1 (Homo sapiens) (UniProt Q9BV86); assay: Confirmatory qHTS for Inhibitors of N-terminal methyltransferase 1 (NTMT1): MTaseGlo Assay (AID 1645874); further: potency means the concentration at half of the fitted maximal effect; nearly all actives have a fitted effect of over 65% in size
Sequence of N-terminal Xaa-Pro-Lys N-methyltransferase 1 (Homo sapiens) (Q9BV86 whole entry, looked up): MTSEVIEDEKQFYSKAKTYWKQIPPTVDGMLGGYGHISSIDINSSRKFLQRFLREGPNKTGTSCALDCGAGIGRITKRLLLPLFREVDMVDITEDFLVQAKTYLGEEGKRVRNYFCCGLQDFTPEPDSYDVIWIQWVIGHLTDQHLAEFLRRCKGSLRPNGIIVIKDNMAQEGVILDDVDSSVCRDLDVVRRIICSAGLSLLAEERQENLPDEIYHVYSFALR
Summary of the method: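 Room-temperature NTMT1 reaction, 30 min, with 100 uM SAM and 1 uM SPKRIA substrate; enzyme 125 nM. Read-out: MTase-Glo luminescence, normalized to no-enzyme and DMSO controls.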

Row | SMILES | Potency [1] | Potency [2] | Potency [3] | Potency [4] | Potency [5]
1 | CC(C)(C)c1ccc(C(=O)Nc2cn3cc(-n4ccnc4)ccc3n2)cc1 | inactive | 7.56 µM (active) | inactive | inactive | 
2 | Cn1c(=O)c(F)c(Nc2ccc(I)cc2F)c2c(=O)n(CC(O)CO)cnc21 (stereo not drawn) | inactive | 9.52 µM (active) | 23 µM (active) |  | 
3 | OC(CC1c2ccccc2-c2cncn21)C1CCCCC1 (stereo not drawn) | inactive | 2.68 µM (active) | 23 µM (active) |  | 
4 | Cc1cc(-c2nc(-c3ccc(OC(F)(F)F)cc3)no2)nn1Cc1ccnc(N2CCN(C3CC3)CC2)c1 | inactive | 6.01 µM (active) |  |  | 
5 | Cc1cccc(N2CCN(C(=O)c3cc(S(=O)(=O)N(C)C)ccc3N3CCCC3)CC2)c1C | inactive | 13.5 µM (active) | inactive | inactive | 
6 | O=C(NCc1ccccc1-c1ccccc1C(=O)NCCc1ccccn1)OCc1ccccc1 | inactive | 2.68 µM (active) |  |  | 
7 | O=C(O)c1cc(N(Cc2ccc(C3CCCCC3)cc2)C(=O)c2ccc(Oc3ccccc3)cc2)ccc1O | inactive | 23.9 µM (active) |  |  | 30.8 µM (active)
8 | CN1CCN(C2=Nc3ccccc3Nc3ccc(Cl)cc32)CC1 | inactive | 13.5 µM (active) |  |  | 
9 | COc1ccc(S(=O)(=O)Nc2cc(Cl)cc(Cl)c2OC)cc1N1CCNCC1 | inactive | 12 µM (active) | 20.5 µM (active) |  | 
10 | Cc1cc(OCCCS(C)(=O)=O)cc(C)c1-c1cccc(COc2ccc3c(c2)OCC3CC(=O)O)c1 (stereo not drawn) | inactive | inactive | inactive | inactive | 
11 | O=C(Nc1ccc(-n2nc(C(F)(F)F)cc2C(F)(F)F)cc1)c1ccncc1F | inactive | 26.8 µM (active) | 20.5 µM (active) |  | 
